# PubChem BioAssay (EPA / NIEHS)
# Active and inactive are the calls of the source. The calls were made as follows: active = hit-call score of the fitted dose curve at least 0.9, where 1 is the maximum; inactive = score below 0.9.
# Test: ATG_Sox_CIS: Attagene CIS-FACTORIAL HepG2 Assay for human SRY-box transcription factor (SOX) (AID 2282960)
# Conditions: HepG2 Attagene cis-factorial SOX reporter, mRNA; actives raise or lower the signal
# Experimental: ATG_CIS is a cell-based, multiplexed-readout assay that uses HepG2, a human liver cell line, with measurements taken at 24 hours after chemical dosing in a 24-well plate.ATG_Sox_CIS is one of 52 assay component(s) measured or calculated from the ATG_CIS assay. It is designed to make measurements of mRNA induction, a form of inducible reporter, as detected with fluorescence intensity signals by Reverse transcription polymerase chain reaction (RT-PCR) and Capillary electrophoresis technology.Data from the assay component ATG_Sox_CIS was analyzed into 1 assay endpoint. This assay endpoint, ATG_Sox_CIS, was analyzed with bidirectional fitting relative to DMSO as the negative control and baseline of activity. Using a type of inducible reporter, measures of mRNA for gain or loss-of-signal activity can be used to understand the reporter gene at the transcription factor-level as they relate to the gene SOX1. Furthermore, this assay endpoint can be referred to as a primary readout, because this assay has produced multiple assay endpoints where this one serves a reporter gene function. To generalize the intended target to other relatable targets, this assay endpoint is annotated to the dna binding intended target family, where the subfamily is HMG box protein.
# Human liver HepG2 cells are transiently transfected with multiple reporter transcription units (MRTUs) in 6-well plates using FuGene 6 reagent (Roche; 3 ml FuGene/1 mg DNA). The MRTU constructs are regulated by a cis-regulating element (promoter). […] A major difference between the CIS and TRANS system is that in CIS activities of endogenous TFs are measured, whereas the TRANS assay evaluates changes in activities of exogenous, chimeric NR-Gal4 proteins. […] At the end of 24 hour incubation, total RNA was isolated using TriZol reagent (Invitrogen). The isolated RNA is then reverse-transcribed using oligo(dT) primer and Mo-MLV reverse transcriptase (Invitrogen) with DNAse I (Ambion) treatment for 30 min. The one-tenth of the produced cDNA was amplified by PCR using Taq DNA polymerase (Invitrogen) and two reporter sequence-specific primers. The PCR products were fluorescently labeled by primer extension with 6-arboxyfluorescein (6-FAM) 5'-labeled reporter sequence-specific primer (2 min at 95 C, 20 s at 68 C and 10 min at 72 C) and these products were digested with 5U of HpaI (New England Biolabs) for 2h at 37 C. The fragments were purified using Qiaquick PCR columns (Qiagen), analyzed on an ABI 3130xL genetic analyzer (Applied Biosystems) with peak positions identified by using a set of X-rhodamine (ROX)-labeled MapMarker1000 molecular weight standards (BioVentures). The raw capillary electrophoresis data was processed using Attagraph software (Attagene).
SMILES,outcome,AC50
CCCCCCCC1CCC(=O)O1 (stereo not given),inactive,
O=C(O)[C@H](O)[C@@H](O)C(=O)O,inactive,
COCc1nnc(-c2ccc[n+]([O-])c2)n1-c1c(Cl)c(Cl)cc2[nH]c(=O)c(=O)[nH]c12,inactive,
CC(C)C(=O)Nc1ccc([N+](=O)[O-])c(C(F)(F)F)c1,inactive,
Cc1nc(-c2ccccn2)ncc1C(=O)Nn1cc(C)c2cc(F)ccc21,inactive,
OCc1ccccc1,inactive,
O=S(=O)(O)CCC(F)(F)C(F)(F)C(F)(F)C(F)(F)C(F)(F)C(F)(F)F,inactive,
CCCCN1C(=O)[C@@H]([C@H](O)C2CCCCC2)NC(=O)C12CCN(Cc1ccc(Oc3ccc(C(=O)O)cc3)cc1)CC2,inactive,
O=C(Cl)C(F)(F)C(F)(F)C(F)(F)C(=O)Cl,inactive,
O=C(O)c1cccc(C(=O)O)c1,inactive,
C[C@]12C=CC(=O)C=C1CC[C@H]1[C@@H]3C[C@@H](O)[C@](O)(C(=O)CO)[C@@]3(C)C[C@H](O)[C@@]12F,inactive,
NC(=O)NN=Cc1ccc([N+](=O)[O-])o1,inactive,
O=S1(=O)CCCO1,inactive,
c1ccc2ncccc2c1,inactive,
NNC(=O)c1ccncc1,inactive,
NC(=O)N(O)[C@@H]1COc2cc(OCc3ccccc3)ccc21,inactive,
O=S(=O)(O)c1ccc(N=Nc2c(O)ccc3cc(S(=O)(=O)O)ccc23)cc1,inactive,
CC(C)CC(C)O (stereo not given),inactive,
O=C(O)CO,inactive,
OCCNCCO,inactive,

SMILES,outcome,AC50
CCCc1ccccc1,inactive,
OCc1c[nH]c2ccccc12,inactive,
O=C(O)c1cccc(C[C@@H]2COc3ccc(OCc4nc5cc(F)ccc5s4)cc3[C@@H]2O)c1,inactive,
NC(=O)N1c2ccccc2C=Cc2ccccc21,inactive,
CCc1ccc(O)c(C(C)(C)C)c1,inactive,
FC(F)(F)COC(OCC(F)(F)F)OCC(F)(F)F,inactive,
NCC(F)(F)C(F)(F)C(F)(F)C(F)(F)F,inactive,
CCCCCCOC(=O)CC(CC(=O)OCCCCCC)(OC(=O)CCC)C(=O)OCCCCCC,inactive,
CCN(CC)C(=S)SSC(=S)N(CC)CC,,100 µM (active)
Cc1ccc(S(=O)(=O)NC(=O)NN2CCCCCC2)cc1,inactive,
CC(C)CCCCCCOC(=O)C1CCCCC1C(=O)OCCCCCCC(C)C (stereo not given),inactive,
S=P(N1CC1)(N1CC1)N1CC1,inactive,
NC(N)=O,inactive,
FC(F)C(F)(F)COCC1CO1 (stereo not given),inactive,
COc1cc2c(c(OC)c1OC)-c1ccc(OC)c(=O)cc1[C@@H](NC(C)=O)CC2,inactive,
CC1(C)C(=O)N(Cl)C(=O)N1Cl,inactive,
CC(=O)c1ccccc1,inactive,
OCCOCCOCCO,inactive,
Nc1ccn([C@@H]2O[C@H](CO)[C@@H](O)[C@@H]2O)c(=O)n1,inactive,
c1ccc2c(c1)-c1cccc3c1c-2cc1ccccc13,inactive,
